AmpC no deterg = qHTS Inhibitors of AmpC Beta-Lactamase (assay without detergent) | P00811 | Potency, µM (series often up to 57.1 µM), without a hit: at the highest dose activity change, negative = inhibition, most hits filed as inhibitors | AmpC nitrocefin hydrolysis, absorbance 480 nm, 0.0001% Triton | 0.52% of 330,000 active;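 note: plate controls were no compound for no effect and no enzyme for full effect; nearly all actives have a fitted effect of over 20% in size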
Target sequence (P00811 whole entry, looked up): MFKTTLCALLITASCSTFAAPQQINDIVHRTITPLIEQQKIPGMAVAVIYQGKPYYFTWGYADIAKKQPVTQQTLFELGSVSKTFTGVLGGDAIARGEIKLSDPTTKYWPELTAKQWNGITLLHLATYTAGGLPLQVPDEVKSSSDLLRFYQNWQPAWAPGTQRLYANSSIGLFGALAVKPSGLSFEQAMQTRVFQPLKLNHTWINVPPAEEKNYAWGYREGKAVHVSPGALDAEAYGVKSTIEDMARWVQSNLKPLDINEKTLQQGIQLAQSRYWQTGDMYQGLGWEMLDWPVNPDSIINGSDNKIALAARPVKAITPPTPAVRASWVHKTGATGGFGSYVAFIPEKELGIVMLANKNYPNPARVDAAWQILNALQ
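20 mM phosphate pH 7.0 + 0.01% (detergent screen) or 0.0001% Triton X-100; 5.3 nM AmpC reagent; cpd preinc 15 min RT; nitrocefin (800 uM stock) to start; A480 q20 s × 4 min; Activity was normalised to no-enzyme and no-compound control wells.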
AmpC detergent = qHTS Inhibitors of AmpC Beta-Lactamase (assay with detergent); AmpC hydrolysis of nitrocefin, absorbance 480 nm, 0.01% Triton; 0.041% of 370,000 active; AID 485294, 2010; Potency, µM (titrated, usually from 114 µM), without a hit: top-dose activity change, negative = inhibition, hits mostly inhibitors; P00811;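 note: 0% = no-compound wells and -100% = no-enzyme wells; nearly all actives have a fitted effect of over 25% in size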
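20 mM phosphate pH 7.0 + 0.01% (detergent screen) or 0.0001% Triton X-100; 5.3 nM AmpC reagent; cpd preinc 15 min RT; nitrocefin (800 uM stock) to start; A480 q20 s × 4 min; Activity was normalised to no-enzyme and no-compound control wells.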
TbPYK inhibitor = qHTS of Trypanosoma Brucei Inhibitors. Potency, µM (series often up to 76.8 µM), for inactives: at the highest dose activity, negative = inhibition, hits mostly inhibitors. 0.12% of 410,000 active. TbPYK enzyme, Kinase-Glo Plus ATP luminescence, 45 min. pyruvate kinase (Trypanosoma brucei), Q57TT1. AID 624173, 2012; note: % is set by controls: 0 for no effect and ±100 for the full control effect; nearly all actives have a fitted effect of over 50% in size
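Luminescent Kinase-Glo Plus end-point after 45 min room-temperature reaction of T. brucei pyruvate kinase started with 130 uM ADP (final). Buffer TEA 50 mM pH 7.2 with KCl, MgCl2, BSA, Tween-20; titration-based qHTS with fitted concentration-effect curves.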
SARS PLpro yeast = qHTS of Yeast-based Assay for SARS-CoV PLP; S. cerevisiae expressing SARS-CoV PLpro, growth rescue; Potency, µM (highest dose often 32.9 µM), for inactives: at the top dose activity, positive = growth rescue, most hits filed as activators; 0.19% of 330,000 active; AID 485353, 2010; calls by dose curve; note: 0% is about no effect; nearly all actives have a fitted effect of over 55% in size
Sm TGR block = qHTS Assay for the Inhibitors of Schistosoma Mansoni Peroxiredoxins | Schistosoma mansoni thioredoxin glutathione reductase (TGR), Q962Y6 | purified TGR, DTNB reduction, TNB absorbance 405 nm | Potency, µM (top dose mostly 114 µM), without a hit: at the highest dose activity change, negative = inhibition, most hits filed as inhibitors | 3% of 360,000 active | AID 485364, 2010; note: % is set by controls: 0 for no effect and ±100 for the full control effect; nearly all actives have a fitted effect of over 60% in size
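First, TGR (20 nM dispensed) and NADPH were mixed with compound. Second, a 15 min room-temperature incubation followed. Third, further NADPH and then DTNB were added to start the reaction. Finally, TNB absorbance was monitored kinetically.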
RE007 growth inh = qHTS Assay for Inhibitors of the HIV-1 protein Vpr; AID 651644, 2012; Potency, µM (highest dose often 92.2 µM), inactives show at the top dose activity change, negative = less growth, usual class: inhibitors; S. pombe RE007 Vpr strain, BacTiter-Glo ATP luminescence, 24 h; 0.21% of 360,000 active; active = well fitted falling curve with a large enough effect; inconclusive = small, poorly fitted or top-dose-only effect; inactive = no such curve, though single readings can be large or run the other way; note: % is set by controls: 0 for no effect and ±100 for the full control effect; nearly all actives have a fitted effect of over 50% in size
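Fission yeast RE007 carrying one integrated HIV-1 vpr copy, seeded at OD 0.01 in PMG+AL medium with 23 nL pinned compound. Grown 24 h at 30 degrees; viability read by BacTiter-Glo luminescence after 5 min.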
An asterisk follows results filed as active. Hits are enriched below; roughly 3.3% of the tested compounds scored in any of these assays. Unless noted, calls come from the whole dose curve; as a rule, active = well fitted curve in the direction sought with a large enough effect; inconclusive = small, poorly fitted or top-dose-only effect, or another doubt; inactive = no such curve, though single readings can be large; an effect the other way counts as inactive or inconclusive. Potency is the fitted concentration of half-maximal effect.

What do the screens show for `Cc1ccccc1N=Nc1c(O)[nH]c2ccccc12`?
TbPYK inhibitor: -23%; RE007 growth inh: -2%

What do the screens show for `Cc1cccc(NC(=O)CCCCCn2c(=O)[nH]c3ccsc3c2=O)c1`?
AmpC detergent: -1%; TbPYK inhibitor: 0%; Sm TGR block: -3%

Results for Cc1c(C(=O)NCc2ccccc2Cl)sc2nc[nH]c(=O)c12 ?
AmpC detergent: -5%; TbPYK inhibitor: -7%; Sm TGR block: -6%

How did CC(=O)Nc1ccc(S(=O)(=O)N2CCC(NC(=O)C(Cc3cccc(F)c3)NC(C)=O)CC2)cc1 (stereo not given) do in these assays?
AmpC no deterg: 21%; AmpC detergent: 3%; TbPYK inhibitor: -3%; SARS PLpro yeast: 1%; Sm TGR block: 45µM*; RE007 growth inh: 27%

Results for CCOc1ccccc1C(=O)N1CCc2cc(OC)c(OC)cc2C1COc1ccc(OC)cc1 (stereo not given) ?
AmpC detergent: 7%; TbPYK inhibitor: 5%; Sm TGR block: -1%

How did CCOc1ccc(CCNC(=O)c2nn(-c3ccc(OC)cc3)c(=O)c3c2c2ccccc2n3C)cc1OCC do in these assays?
AmpC detergent: 0%; TbPYK inhibitor: 0%; Sm TGR block: 9%

What do the screens show for `Cc1nn(-c2ccc(F)cc2)c(-n2cccc2)c1C(=O)NCCc1ccc(Cl)cc1`?
AmpC detergent: -7%; TbPYK inhibitor: 5%; Sm TGR block: 2%

What do the screens show for `CC(=O)Oc1oc(-c2ccccc2)nc1C=Nc1ccccc1`?
AmpC no deterg: -26%; AmpC detergent: 2%; TbPYK inhibitor: -15%; SARS PLpro yeast: 2%; Sm TGR block: 18µM*; RE007 growth inh: 1%

What do the screens show for `CCC(OC(=O)c1cccs1)C(=O)NCc1ccco1` (stereo not given)?
AmpC no deterg: -5%; AmpC detergent: -2%; TbPYK inhibitor: -1%; SARS PLpro yeast: inconclusive; Sm TGR block: 56µM*; RE007 growth inh: -5%

What do the screens show for `CCOC(=O)c1c(NC(=O)c2c(N)n(CCCOC)c3nc4ccccc4nc23)sc2c1CCCC2`?
AmpC no deterg: -20%; AmpC detergent: 0%; TbPYK inhibitor: 1%; SARS PLpro yeast: -8%; Sm TGR block: 5%; RE007 growth inh: 6%

How did Cc1ccc(C(=O)NCC(c2ccco2)S(=O)(=O)c2ccc(Cl)cc2)cc1C (stereo not given) do in these assays?
AmpC detergent: -1%; TbPYK inhibitor: -7%; Sm TGR block: 11µM*

Results for O=S(=O)(c1ccc(Cl)cc1)N(Cc1ccccn1)Cc1ccccn1 ?
AmpC no deterg: 10%; AmpC detergent: 1%; TbPYK inhibitor: 4%; SARS PLpro yeast: 1%; Sm TGR block: 0%; RE007 growth inh: -2%

How did CC(O)C1CCC2C3CCC4CC(O)CCC4(C)C3CCC12C (stereo not given) do in these assays?
TbPYK inhibitor: -4%

How did O=Cc1c(Sc2ccccn2)nc2ccccn2c1=O do in these assays?
AmpC no deterg: -16%; AmpC detergent: 1%; TbPYK inhibitor: 41%; SARS PLpro yeast: -4%; Sm TGR block: -20%; RE007 growth inh: -5%

What do the screens show for `C[C@@]12CCC=C[C@H]1[C@H](c1ccoc1)N(Cc1ccccc1)C2=O`?
AmpC no deterg: 18%; AmpC detergent: -3%; TbPYK inhibitor: 6%; SARS PLpro yeast: -3%; Sm TGR block: 35µM*; RE007 growth inh: -3%

Results for CC(C(=O)Nc1ccc(C(=O)O)c(O)c1)N1C(=O)/C(=C\c2ccco2)SC1=S (stereo not given) ?
AmpC no deterg: -29%; AmpC detergent: -11%; TbPYK inhibitor: inconclusive; SARS PLpro yeast: 10%; Sm TGR block: 7.1µM*; RE007 growth inh: -7%

How did CC(=O)N(C1=C(N)C(=O)c2ccccc2C1=O)C(C)C do in these assays?
AmpC no deterg: -11%; AmpC detergent: 3%; TbPYK inhibitor: -18%; SARS PLpro yeast: -2%; Sm TGR block: 7.1µM*; RE007 growth inh: -25%

Results for Cc1oc(-c2cccs2)nc1CS(=O)CC(=O)NCCc1ccccc1 (stereo not given) ?
AmpC no deterg: -10%; AmpC detergent: -22%; TbPYK inhibitor: -11%; SARS PLpro yeast: 12%; Sm TGR block: 10µM*; RE007 growth inh: -2%

What do the screens show for `O=C(CCNc1ccc(F)c(Cl)c1)c1ccco1`?
AmpC no deterg: -23%; AmpC detergent: -5%; TbPYK inhibitor: 2%; SARS PLpro yeast: -18%; Sm TGR block: 8.9µM*; RE007 growth inh: -24%

What do the screens show for `COc1ccc2c(c1)C1=NN(/C(C)=C\C(C)=O)C(c3ccccc3)C1CC2` (stereo not given)?
AmpC no deterg: -30%; AmpC detergent: inconclusive; TbPYK inhibitor: -5%; SARS PLpro yeast: -4%; Sm TGR block: 56µM*; RE007 growth inh: -6%

How did COc1ccc(C)cc1NC(=O)NC1CCCCCCC1 do in these assays?
AmpC no deterg: 22µM*; AmpC detergent: 3%; TbPYK inhibitor: 3%; SARS PLpro yeast: 2%; Sm TGR block: 9%; RE007 growth inh: 8%

How did CC(C)CC(OC(=O)c1cccs1)C(=O)NCc1ccco1 (stereo not given) do in these assays?
AmpC no deterg: 0%; AmpC detergent: 0%; TbPYK inhibitor: 0%; SARS PLpro yeast: 1%; Sm TGR block: 40µM*; RE007 growth inh: 4%

What do the screens show for `COc1ccc(-c2csc(NC3OC(=O)c4c3ccc(OC)c4OC)n2)cc1OC` (stereo not given)?
AmpC no deterg: -14%; AmpC detergent: 2%; TbPYK inhibitor: -18%; SARS PLpro yeast: 1%; Sm TGR block: 0%; RE007 growth inh: 5%

How did COC(=O)CN1C(=O)S/C(=C/c2ccc(N3CCCCC3)o2)C1=O do in these assays?
AmpC no deterg: 79%; AmpC detergent: -1%; TbPYK inhibitor: -27%; SARS PLpro yeast: -7%; Sm TGR block: 7.1µM*; RE007 growth inh: -25%

Results for CCOC(=O)CSc1nnc(-c2ccco2)n1-c1ccccc1 ?
AmpC no deterg: -2%; AmpC detergent: -3%; TbPYK inhibitor: -12%; SARS PLpro yeast: 10%; Sm TGR block: 22µM*; RE007 growth inh: -3%

How did CCCCn1c(=O)c2oc3ccccc3c2n(Cc2cccc(C)c2)c1=O do in these assays?
AmpC detergent: 0%; TbPYK inhibitor: 0%; Sm TGR block: 1%

Screens deposited in PubChem by National Center for Advancing Translational Sciences (NCATS).
